Screening results as filed in PubChem.
Compounds with a hit are over-represented: about 11% of the library has one in this group of screens.
ALDH1A1 inh – inhibitors of human aldehyde dehydrogenase 1A1; Purified ALDH1A1, NADH fluorescence, propionaldehyde substrate; Potency, µM (top dose mostly 75.3 µM), without a hit: at the top dose activity, negative = inhibition, most hits filed as inhibitors; actives 7.3% (n = 220,000);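 note: potency is the fitted concentration of half-maximal effect; plate controls were no enzyme wells and a reference inhibitor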
IMPase inh – cell-permeable inhibitors of inositol monophosphatase (IMPase); P97697; CHO-M1 cells, IP1 accumulation, HTRF TR-FRET ratio; inhibition (IP1 accumulation), % at 46.1 µM; 120,000 tested, under 10 active; active = well fitted curve in the direction sought with a large enough effect in the signal ratio, not every such curve was filed as active; inconclusive = small, poorly fitted or top-dose-only effect, or a change in a side signal; inactive = no such curve, though single readings can be large or run the other way; the % refers to the signal ratio;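 note: cells stimulated with carbachol in lithium chloride buffer; plate controls were DMSO basal wells for no effect and reference inhibitor wells for full effect; higher means more IMPase inhibition seen as more IP1 and lower FRET ratio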
Target sequence (P97697 whole entry, looked up): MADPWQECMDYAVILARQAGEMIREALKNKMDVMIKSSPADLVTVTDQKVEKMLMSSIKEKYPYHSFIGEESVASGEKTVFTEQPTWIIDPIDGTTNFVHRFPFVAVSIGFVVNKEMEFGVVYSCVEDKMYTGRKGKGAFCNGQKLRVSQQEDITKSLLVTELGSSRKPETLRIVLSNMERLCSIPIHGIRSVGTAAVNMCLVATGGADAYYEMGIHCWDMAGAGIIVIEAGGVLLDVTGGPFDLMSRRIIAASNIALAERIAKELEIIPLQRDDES
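In this qHTS, compounds (final up to 46 uM) act on CHO-M1 cells that are then activated through the M1 receptor with carbachol, in pH 7.4 buffer containing 50 mM LiCl, for 30 min. IP1 accumulation is quantified by the IP-One immunoassay.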
HPGD block – HPGD (human) dehydrogenase inhibition; purified HPGD, NADH fluorescence kinetic, PGE2 substrate; Potency, µM, for the others: at the highest dose activity change, negative = inhibition, hits mostly inhibitors; actives 4.3% (n = 150,000); note: potency is the fitted concentration of half-maximal effect
Target sequence (P15428 whole entry, looked up): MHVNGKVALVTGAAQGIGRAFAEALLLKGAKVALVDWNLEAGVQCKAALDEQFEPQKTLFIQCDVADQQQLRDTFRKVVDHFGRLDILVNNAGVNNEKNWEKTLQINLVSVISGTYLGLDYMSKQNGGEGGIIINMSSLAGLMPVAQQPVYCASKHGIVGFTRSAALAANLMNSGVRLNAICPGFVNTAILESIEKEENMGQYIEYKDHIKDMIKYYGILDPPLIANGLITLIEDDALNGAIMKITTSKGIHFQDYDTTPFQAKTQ
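NADH formation kinetics: reaction with 30 uM PGE2 and 1 mM NAD+ (final), 20 nM enzyme, Tris-HCl pH 8 with Tween 20, after 15 min compound preincubation at room temperature. Fluorescence change, last versus first of five reads.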
IMPase Li inh – IMPase inhibition in cells with lithium potentiation; CHO-M1 cells, IP1 TR-FRET (IP-One), carbachol + lithium; Potency, µM (doses to about 59.4 µM), for the others: top-dose activity, negative = IMPase inhibition, hits mostly inhibitors; actives 0.35% (n = 210,000); AID 1457; active = well fitted inhibition curve with a large enough effect; inconclusive = small, poorly fitted or top-dose-only effect; inactive = no such curve, though single readings can be large or run the other way;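 note: IP1 builds up when IMPase is blocked and the TR-FRET signal falls; potency is the fitted concentration of half-maximal effect; plate controls were basal vehicle for no effect and high inhibitor control for full effect; nearly all actives have a fitted effect of over 50% in size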
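Steps: plate 2000 CHO-M1 cells per well and culture 16–30 h; add compound and lithium; incubate 30 min, 37C; add d2-IP1 tracer and Eu cryptate anti-IP1 antibody in lysis buffer; read after 10 min at room temperature.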
PNC inhibitor – perinucleolar compartment assembly inhibition. PC3M PTB-GFP, PNC prevalence imaging, 16 h; active compounds read low. actives 3.1% (n = 140,000). activity change (PNC), negative = inhibition, % at 10 µM;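 active = readout at or below -70, meaning at least 70% loss of cells showing the perinucleolar compartment, a nuclear body marking cancer cells; inconclusive = readout between -30 and a set limit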;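 note: plate controls were DMSO wells for no effect and camptothecin positive control wells for full effect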
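PC3M cells stably expressing PTB-GFP, 750–1000 cells/well, treated 16 h at 37 °C with compound (23 nl of library stock), in duplicate. After paraformaldehyde fixation and Hoechst stain, imaged at 20x; PNC prevalence scored by image analysis.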
An asterisk follows results filed as active; [ ] = dose if it differs, or a comment. Unless noted, calls come from the whole dose curve; as a rule, active = well fitted inhibition curve with a large enough effect (not every such curve was filed as active); inconclusive = small, poorly fitted or top-dose-only effect, or another doubt; inactive = no such curve, though single readings can be large or run the other way. Unless noted, % is set by controls: 0 for no effect and ±100 for the full control effect.

For COc1ccc(C)cc1NC(=O)C(c1ccccc1)N1CCNC(=O)C1 (configuration not stated) the results were ALDH1A1 inh 18µM* and IMPase Li inh 6%.
COc1ccc(-c2oc3ncn4nc(-c5ccccc5O)nc4c3c2-c2ccc(OC)cc2)cc1 was read as IMPase inh -3.
Screening NC1=NC(=O)/C(=C\c2cccnc2)S1 returned ALDH1A1 inh -5% and IMPase Li inh 2%.
Cc1c(C(=O)O)cccc1-n1c(C)cc(/C=N/NC(=O)c2cc3ccccc3o2)c1C was read as ALDH1A1 inh -17%, HPGD block inconclusive, IMPase Li inh -5% and PNC inhibitor -14.
Screening Cc1ccccc1C(=O)NCCCCc1ccccc1 returned ALDH1A1 inh -15%, HPGD block inconclusive, IMPase Li inh 5% and PNC inhibitor 2.
`COc1ccc(-c2noc(CCC(N)=O)n2)cc1OC` gave ALDH1A1 inh 12%, IMPase inh 2, HPGD block -3%, IMPase Li inh -6% and PNC inhibitor -113*.
COc1ccc(NC2=C(C(C)=O)C(c3ccc(OC)cc3)C(C(C)=O)C(C)(O)C2)cc1 (configuration not stated) was read as ALDH1A1 inh -9% and IMPase Li inh -2%.
Screening COc1cccc(Nc2nc(CN3CCOCC3)nc3sc4c(c23)CCCC4)c1 returned ALDH1A1 inh -4%, IMPase inh 0, HPGD block -8%, IMPase Li inh 2% and PNC inhibitor -5.
O=C(NCCN1CCOCC1)NC1(C(F)(F)F)Oc2ccc(Cl)cc2O1 (configuration not stated) was read as ALDH1A1 inh 5%, IMPase inh 11, HPGD block -6%, IMPase Li inh 8% and PNC inhibitor -29.
`Cc1ccc(NC(=O)CC2SC(=O)N(c3ccccc3)C2=O)cc1` (configuration not stated) gave ALDH1A1 inh 10µM*, IMPase inh 1, HPGD block -30%, IMPase Li inh 2% and PNC inhibitor 43.
For CCCC(C(=O)NC1CCCC1)N(Cc1ccc2c(c1)OCO2)C(=O)c1snc(C(N)=O)c1N (configuration not stated) the results were ALDH1A1 inh 13µM*, IMPase inh 7, HPGD block -16%, IMPase Li inh 52%[38.3 µM] and PNC inhibitor 0.
`Cc1nnc(Sc2cc(C(=O)NCc3ccco3)c3ccccc3n2)s1` gave ALDH1A1 inh inconclusive, IMPase inh 4, HPGD block 2.2µM*, IMPase Li inh 4%[38.3 µM] and PNC inhibitor -11.
`CCOC(=O)c1cnc2c(Cl)c(Cl)ccc2c1Nc1ccc(N(C)C)cc1` gave IMPase inh 6.
Screening CCN(CC)c1ccc(C=Nc2ccccc2)c(O)c1 returned ALDH1A1 inh 3.5µM*, IMPase inh 0[0.0738 µM], HPGD block -28%, IMPase Li inh 20% and PNC inhibitor -7.
For CC1(C)OC2CC3C4CC(F)C5=CC(=O)C=C[C@@]5(C)[C@@]4(F)C(O)C[C@@]3(C)[C@]2(C(=O)CO)O1 (some centres not stated) the results were ALDH1A1 inh 0%, HPGD block -4% and IMPase Li inh 0%.
Screening CCOC(=O)c1sc(NC(=O)COC(=O)Cn2cnc3ccccc32)c(C(=O)OCC)c1C returned ALDH1A1 inh inconclusive, IMPase inh 7, HPGD block -2%, IMPase Li inh 23% and PNC inhibitor -97*.
For CCn1c(SCC(=O)c2ccccc2)nnc1-c1cnccn1 the results were ALDH1A1 inh -8%, IMPase inh -2, HPGD block 18µM*, IMPase Li inh 15%[38.3 µM] and PNC inhibitor 36.
`COC(=O)c1c(-c2cc(OC)c(OC)c(OC)c2)c2ccc(OCc3ccccn3)cc2c(=O)n1-c1ccc(N)cc1` gave ALDH1A1 inh 30%, IMPase inh 9, HPGD block -19% and IMPase Li inh 5%.
`Cc1ccc(Oc2ccccc2/C=N/O)cc1` gave ALDH1A1 inh 0%, IMPase inh 14, HPGD block -29%, IMPase Li inh 2% and PNC inhibitor 14.
`O=c1c2c(nc3n1CCCCC3)-c1ccccc1CC21CCCC1` gave ALDH1A1 inh 0.63µM*, IMPase inh 16, HPGD block -14%, IMPase Li inh 29% and PNC inhibitor 0.
Screening CCN1C(=S)SC(=O)C1=C1C=C(C)N(Cc2ccco2)C(C)=C1 returned ALDH1A1 inh 2.5µM*, IMPase inh 14, HPGD block -29%, IMPase Li inh 15%[38.3 µM] and PNC inhibitor -7.
`N#Cc1ccc(CN2CCC3(CC2)CCN(C(=O)c2csnn2)CC3)cc1` gave ALDH1A1 inh 7%, HPGD block -3% and IMPase Li inh 21%.
Cc1nn(C2CCCO2)c(=O)nc1N (configuration not stated) was read as ALDH1A1 inh 15% and IMPase Li inh 2%.
CC(NC(=O)c1ccccc1NC(=O)c1ccncc1)c1ccccc1 (configuration not stated) was read as ALDH1A1 inh 28µM* and IMPase Li inh 1%.
O=C(NCCc1ccccc1)C1CCN(S(=O)(=O)c2ccc(-n3cnnn3)cc2)CC1 was read as ALDH1A1 inh 14µM*, IMPase inh -1, HPGD block -6%, IMPase Li inh -13%[38.3 µM] and PNC inhibitor 38.
For Cc1cc(SCC(=O)N2CCCC2)nc2ccccc12 the results were ALDH1A1 inh -27%, IMPase inh -7, HPGD block 13µM*, IMPase Li inh -28%[38.3 µM] and PNC inhibitor -15.
`O=C(Cn1c(COc2ccccc2)nc2ccccc21)Nc1cc(Cl)cc(Cl)c1` gave ALDH1A1 inh 4%, HPGD block 1%, IMPase Li inh 6% and PNC inhibitor -100*.
Cn1c(SCC(=O)Nc2ccc3nc(SCC(=O)N4CCCC4)sc3c2)nnc1-c1ccc(N)cc1 was read as ALDH1A1 inh 13µM*, IMPase inh 5, HPGD block 8.9µM*, IMPase Li inh 12%[38.3 µM] and PNC inhibitor 17.
Screening CCOC(=O)c1cc2c(=O)n3ccccc3nc2n(C(C)C)c1=NC(=O)c1ccco1 returned ALDH1A1 inh inconclusive and IMPase Li inh 4%.
`CCOCC(=O)Nc1cccc(OC)c1` gave ALDH1A1 inh inconclusive, IMPase inh -10, HPGD block inconclusive, IMPase Li inh 6% and PNC inhibitor -89*.
`N#C/C(=C\c1ccc(O)c(O)c1)C(=O)N1CCCC1` gave ALDH1A1 inh inconclusive and IMPase Li inh 22%.
`Oc1ccc([C@@H]2CNCCc3c2cc(O)c(O)c3Cl)cc1` gave ALDH1A1 inh -12%, IMPase inh 13, HPGD block -1% and IMPase Li inh 20%.
`O=C(c1cccc(F)c1)N1CCN(c2ccc([N+](=O)[O-])c(N3CCOCC3)c2)CC1` gave ALDH1A1 inh 7.9µM*, HPGD block -10%, IMPase Li inh -5% and PNC inhibitor -25.
`COc1ccccc1N1CCN(C(=O)/C=C/c2ccccc2)CC1` gave ALDH1A1 inh 1%, IMPase inh -6, HPGD block -10%, IMPase Li inh 10% and PNC inhibitor -100*.
